The nature of assay [1]: yeast TOR pathway RPL19A-GFP modulators, primary screen, cell-based, S. cerevisiae, multiplex flow cytometry (AID 1862; in the data active means percent of DMSO control GFP below about 86%;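 further: lower values mimic rapamycin by blocking the RPL19A rise seen in DMSO cells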). Conditions: S. cerevisiae RPL19A-GFP strain, flow cytometry fluorescence, 3 h; at 10 µM; stronger effect = lower value. Background: A flow cytometer gives signals particle by particle.
The nature of assay [2]: modulators of MEP2-GFP levels in yeast, primary screen, S. cerevisiae, multiplex flow cytometry (AID 1867;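 active means GFP response, as percent of the DMSO control, above the screen-wide mean plus 3 SD, about 139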;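 further: median GFP channel fluorescence of barcode-gated MEP2-GFP cells measured by flow cytometry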). The note with it: S. cerevisiae MEP2-GFP strain, 3 h, at 10 µM, stronger effect = higher value, 100% means same as DMSO wells.
The nature of assay [3]: modulators of CIT2-GFP expression in yeast, primary screen, S. cerevisiae, GFP fusion, multiplex flow cytometry (AID 1870;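 active means percent response above a set limit, the screen-wide mean plus 3 SD, cut at about 130% in these data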;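 further: barcoded CIT2-GFP strain pooled with four other GFP strains with rapamycin as positive control; median GFP fluorescence per well over plate mean of DMSO wells so 100% = DMSO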). The note with it: 3 h, at 10 µM, stronger effect = higher value.
Assay [4] is described as follows: modulators of LAP4-GFP expression in yeast, primary screen, S. cerevisiae, multiplex flow cytometry (AID 1873;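 active means GFP signal, as percent of the solvent control, above the screen mean plus 3 SD, about 149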). Conditions: 3 h, at 10 µM, stronger effect = higher value.
Assay [5] is described as follows: modulators of AGP1-GFP expression in yeast TOR pathway, primary screen, cell-based, multiplex flow cytometry, S. cerevisiae (AID 1887;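 active means GFP signal above the screen-wide mean plus 3 SD, that is over about 124.5% of the solvent control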;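 further: AGP1-GFP fusion strain of S. cerevisiae within a five-strain barcoded multiplex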). The note with it: 3 h, at 10 µM, stronger effect = higher value.
Assay [6] in a line: inhibitors of CD8+ T cell-vesicle binding, pilot screen, LFA-1/ICAM-1 modulator project, MLPCN validation set, flow cytometry (AID 2523;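 active means response below a set limit, under 55% cells CD8-positive and vesicle-bound, and CD8 cells' 90th-percentile brightness under 279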;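 on vesicle binding response: mean PE anti-B7-1 fluorescence of CD8+ cells relative to row control; 100% = QL9-loaded vesicles with DMSO vehicle in the same plate row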). The note with it: 2C mouse CD8+ T cells, at 7 µM, stronger effect = lower value; double positive events: measured here: CD8+/vesicle+ event percentage.
Assay [7] concerns the target Integrin beta-1 (Homo sapiens) + Integrin alpha-4 (Homo sapiens) (UniProt P13612+P05556). The assay is described as follows: inhibition of HUTS-21 binding to VLA-4, pilot screen, VLA-4 allosteric modulator project, U937 cells, HUTS-21 mAb, flow cytometry, validation set (AID 2674;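 active means inhibition above 50%, about 3 SD of the validation set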;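 further: antibody binding induced by the VLA-4 ligand LDV present at three times its Kd; 0% = LDV ligand with antibody and no compound and 100% = antibody without LDV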). The note with it: HUTS-21 LIBS mAb binding, at 6.7 µM, stronger effect = higher value, binding induced by LDV ligand.

A short description of assay [8]: superoxide lowering in aged yeast cells, pilot screen, validation compound set (AID 2706;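 active means superoxide response below 65% of plate, a cut near 3 SD across the whole screen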;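 further: yeast exposed to compound for one week at 30 degrees C before staining; 100% = mean of all compound wells on the same plate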). The note with it: S. cerevisiae aging, superoxide DHE fluorescence; at 10 µM; stronger effect = lower value.
Assay [9] deals with Beta-adrenergic receptor kinase 1 (Homo sapiens) (UniProt P25098). The assay is described as follows: GRK2 binders displacing RNA aptamer, biochemical, validation, human GRK2, bead flow cytometry (AID 488806;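 active means aptamer binding inhibition above 30%, about 3 SD of noise from non-fluorescent compounds; inactive means inhibition at or below 30%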). Conditions: bead-bound GRK2, FAM-aptamer displacement, at 10 µM, stronger effect = higher value.
For assay [10], the target named is Beta-2 adrenergic receptor (Homo sapiens) (UniProt P07550). The assay is described as follows: beta2AR agonists driving receptor internalization, pilot screen, cell-based, FAP fluorogen, flow cytometry, validation set (AID 504459).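 Further: agonist-driven loss of surface beta2AR via internalization measured by FAP dye flow cytometry.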 Conditions: Am2.2-beta2AR cells, FAP surface receptor flow cytometry; at 10 µM; stronger effect = higher value.
In assay [11] the target is AP-2 complex subunit beta (Homo sapiens) (UniProt P63010). The assay is described as follows: inhibitors of arrestin peptide binding to AP2, pilot screen, biochemical, validation set, GST-AP2 beads, flow cytometry (AID 504541;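 active means inhibition above 54%, about 3 SD of non-fluorescent compounds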;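 further: AP2 carries R879A mutation and is captured from E. coli lysate; bead-bound FITC arrestin peptide fluorescence measuring arrestin peptide binding to AP2; 0% = DMSO wells and 100% = excess unlabeled arrestin peptide control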). The note with it: FITC arrestin peptide, at 10 µM, stronger effect = higher value, AP2 beta2 appendage fragment, R879A mutant.
A short description of assay [12]: yeast V-ATPase proton transport modulators, S. cerevisiae, pHLuorin, HTS validation (AID 504600; in the data active means response above about 15%;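 further: plate controls were DMSO for no effect and reference compound for full effect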). The note with it: S. cerevisiae pHLuorin cytosolic pH, at 10 µM, stronger effect = higher value.
Assay [13] deals with anti-desmoglein-3 scFv antibody binding to human DSG3. The assay is described as follows: inhibitors of anti-DSG3 scFv binding to DSG3, pilot screen, biochemical, validation compound set, bead-based, flow cytometry (AID 588368;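 active means binding below the plate cutoff, the plate median minus 3 SD, with a reading above zero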;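 further: signal is the median channel fluorescence of bead-bound GFP antibody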). Conditions: Protein G beads, DSG3-Fc, scFv-GFP binding, at 10 µM, stronger effect = lower value.
Assay [14] can be described thus: inhibitors of fungal efflux pumps CDR1, CDR2, MDR1, pilot screen, validation compound set, multiplex, phenotypic (AID 588506;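 active means efflux inhibition above 0.42, the validation set average plus 4 SD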;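 further: Nile Red retained in cells so higher fluorescence means more efflux inhibition; 0 = negative control wells and 1 = enniatin B 25 µM full block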). The note with it: S. cerevisiae pump-expressing triplex, Nile Red efflux flow cytometry; at 10 µM; stronger effect = higher value; the pumps come from Candida albicans.
In assay [15] the target is ATP-binding cassette sub-family B member 6 (Homo sapiens) (UniProt Q9NP58). The assay is described as follows: ABCB6 transporter inhibitors, pilot screen, K562-ABCB6 cells, flow cytometry, validation set (AID 588550;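 active means inhibition above the screen-wide mean plus 3 SD, about 51%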;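 further: 0% = DMSO wells and 100% = benzethonium chloride 70 µM positive control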). The note with it: K562-ABCB6 porphyrin accumulation, 1 h, at 10 µM, stronger effect = higher value.
The nature of assay [16]: promoters of myeloid differentiation in arrested cells, primary screen, cell-based, GFP/MAC1 double positive, flow cytometry, validation set (AID 588685;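 active means differentiation response of at least 50%, scaled between solvent and reference control, from cells with both markers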;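 further: compound exposure lasts four days before antibody staining and flow analysis; 0% = DMSO wells and 100% = 5 µM fulvestrant positive control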). The note with it: ER-HoxA9 marrow cells, stronger effect = higher value, normalized: vehicle 0, fulvestrant 100.

Results filed as inconclusive are left out. The source made the active and inactive calls.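 How the source made its calls, unless noted: active means percent response above 42, roughly 3 SD of non-fluorescent test compounds; inactive means the rest.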

Beta-2 adrenergic receptor (Homo sapiens), sequence (P07550 whole entry, looked up): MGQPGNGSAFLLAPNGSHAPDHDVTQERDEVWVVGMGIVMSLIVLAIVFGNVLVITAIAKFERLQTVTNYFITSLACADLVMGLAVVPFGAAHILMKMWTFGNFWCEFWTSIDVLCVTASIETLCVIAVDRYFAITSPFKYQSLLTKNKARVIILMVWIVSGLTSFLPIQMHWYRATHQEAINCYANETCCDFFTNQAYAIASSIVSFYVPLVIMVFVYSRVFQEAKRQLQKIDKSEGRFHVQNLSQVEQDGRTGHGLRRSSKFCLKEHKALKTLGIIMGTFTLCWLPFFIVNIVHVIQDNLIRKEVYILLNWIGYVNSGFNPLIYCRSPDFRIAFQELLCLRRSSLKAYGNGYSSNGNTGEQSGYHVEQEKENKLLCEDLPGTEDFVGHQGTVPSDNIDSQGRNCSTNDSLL
AP-2 complex subunit beta (Homo sapiens), sequence (P63010 whole entry, looked up, the tested form may be a part, one chain of several): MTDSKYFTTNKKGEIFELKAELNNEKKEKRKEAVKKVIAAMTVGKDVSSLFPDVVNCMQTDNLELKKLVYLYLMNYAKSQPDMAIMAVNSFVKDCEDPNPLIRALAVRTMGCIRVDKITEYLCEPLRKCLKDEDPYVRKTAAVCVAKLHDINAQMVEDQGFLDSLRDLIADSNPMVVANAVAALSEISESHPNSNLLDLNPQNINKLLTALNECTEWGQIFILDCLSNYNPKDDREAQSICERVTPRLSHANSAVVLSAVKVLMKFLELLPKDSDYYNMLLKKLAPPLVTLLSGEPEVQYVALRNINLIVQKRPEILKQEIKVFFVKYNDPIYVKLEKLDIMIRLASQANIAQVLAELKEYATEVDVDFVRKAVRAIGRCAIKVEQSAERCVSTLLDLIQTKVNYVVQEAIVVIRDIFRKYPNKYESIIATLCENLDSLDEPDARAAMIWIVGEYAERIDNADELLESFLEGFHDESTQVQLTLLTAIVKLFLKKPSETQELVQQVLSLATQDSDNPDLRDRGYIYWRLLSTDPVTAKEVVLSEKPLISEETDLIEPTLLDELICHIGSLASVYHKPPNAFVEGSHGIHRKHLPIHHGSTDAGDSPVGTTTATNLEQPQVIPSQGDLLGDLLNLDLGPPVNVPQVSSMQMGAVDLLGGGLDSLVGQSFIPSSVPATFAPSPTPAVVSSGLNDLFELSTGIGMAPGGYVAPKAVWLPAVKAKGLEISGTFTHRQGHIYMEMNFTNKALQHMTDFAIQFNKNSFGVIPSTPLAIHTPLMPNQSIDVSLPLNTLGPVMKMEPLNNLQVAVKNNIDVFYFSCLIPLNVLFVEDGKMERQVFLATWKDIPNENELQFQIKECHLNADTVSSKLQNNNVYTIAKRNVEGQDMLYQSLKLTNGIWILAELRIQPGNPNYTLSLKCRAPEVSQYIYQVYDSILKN
Beta-adrenergic receptor kinase 1 (Homo sapiens), sequence (P25098 whole entry, looked up): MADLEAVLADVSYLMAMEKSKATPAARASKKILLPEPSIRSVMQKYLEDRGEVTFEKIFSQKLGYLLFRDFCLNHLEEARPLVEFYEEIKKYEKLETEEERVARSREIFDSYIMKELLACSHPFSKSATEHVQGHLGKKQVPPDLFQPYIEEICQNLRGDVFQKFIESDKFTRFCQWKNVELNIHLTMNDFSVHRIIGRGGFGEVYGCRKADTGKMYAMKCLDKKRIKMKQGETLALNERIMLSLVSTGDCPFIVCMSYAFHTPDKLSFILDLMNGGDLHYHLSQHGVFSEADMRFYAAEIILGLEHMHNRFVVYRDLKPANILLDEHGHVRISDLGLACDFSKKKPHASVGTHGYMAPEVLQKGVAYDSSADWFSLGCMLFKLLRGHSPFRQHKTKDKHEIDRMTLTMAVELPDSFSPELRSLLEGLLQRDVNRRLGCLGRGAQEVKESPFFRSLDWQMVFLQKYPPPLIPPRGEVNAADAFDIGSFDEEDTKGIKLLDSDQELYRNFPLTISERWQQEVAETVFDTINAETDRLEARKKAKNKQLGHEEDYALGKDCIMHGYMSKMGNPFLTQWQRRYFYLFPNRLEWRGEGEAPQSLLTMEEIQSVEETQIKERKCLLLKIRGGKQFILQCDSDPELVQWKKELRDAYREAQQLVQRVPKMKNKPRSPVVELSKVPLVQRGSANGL
ATP-binding cassette sub-family B member 6 (Homo sapiens), sequence (Q9NP58 whole entry, looked up): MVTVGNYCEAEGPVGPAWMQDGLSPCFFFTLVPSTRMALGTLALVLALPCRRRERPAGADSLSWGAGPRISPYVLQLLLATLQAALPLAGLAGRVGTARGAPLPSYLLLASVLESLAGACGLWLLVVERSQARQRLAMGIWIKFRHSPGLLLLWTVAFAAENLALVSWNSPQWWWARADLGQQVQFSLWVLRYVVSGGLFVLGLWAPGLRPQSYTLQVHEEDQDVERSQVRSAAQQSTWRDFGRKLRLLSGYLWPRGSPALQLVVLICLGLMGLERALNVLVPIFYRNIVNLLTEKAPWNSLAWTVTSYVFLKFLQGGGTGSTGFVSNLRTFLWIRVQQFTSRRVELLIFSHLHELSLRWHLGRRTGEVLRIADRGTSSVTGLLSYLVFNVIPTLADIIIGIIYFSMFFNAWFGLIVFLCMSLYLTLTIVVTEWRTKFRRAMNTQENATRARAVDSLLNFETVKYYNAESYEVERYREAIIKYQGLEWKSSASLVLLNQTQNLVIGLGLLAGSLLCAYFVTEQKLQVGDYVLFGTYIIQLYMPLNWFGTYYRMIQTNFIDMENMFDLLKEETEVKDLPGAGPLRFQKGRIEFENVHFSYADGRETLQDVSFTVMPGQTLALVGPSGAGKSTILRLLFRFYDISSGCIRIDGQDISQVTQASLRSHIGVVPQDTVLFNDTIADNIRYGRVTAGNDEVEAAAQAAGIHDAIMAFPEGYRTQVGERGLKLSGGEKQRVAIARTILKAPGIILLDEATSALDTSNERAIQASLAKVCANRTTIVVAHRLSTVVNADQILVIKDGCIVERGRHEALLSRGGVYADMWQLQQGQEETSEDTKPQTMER
Integrin beta-1 (Homo sapiens) + Integrin alpha-4 (Homo sapiens), sequence (P05556 whole entry, looked up): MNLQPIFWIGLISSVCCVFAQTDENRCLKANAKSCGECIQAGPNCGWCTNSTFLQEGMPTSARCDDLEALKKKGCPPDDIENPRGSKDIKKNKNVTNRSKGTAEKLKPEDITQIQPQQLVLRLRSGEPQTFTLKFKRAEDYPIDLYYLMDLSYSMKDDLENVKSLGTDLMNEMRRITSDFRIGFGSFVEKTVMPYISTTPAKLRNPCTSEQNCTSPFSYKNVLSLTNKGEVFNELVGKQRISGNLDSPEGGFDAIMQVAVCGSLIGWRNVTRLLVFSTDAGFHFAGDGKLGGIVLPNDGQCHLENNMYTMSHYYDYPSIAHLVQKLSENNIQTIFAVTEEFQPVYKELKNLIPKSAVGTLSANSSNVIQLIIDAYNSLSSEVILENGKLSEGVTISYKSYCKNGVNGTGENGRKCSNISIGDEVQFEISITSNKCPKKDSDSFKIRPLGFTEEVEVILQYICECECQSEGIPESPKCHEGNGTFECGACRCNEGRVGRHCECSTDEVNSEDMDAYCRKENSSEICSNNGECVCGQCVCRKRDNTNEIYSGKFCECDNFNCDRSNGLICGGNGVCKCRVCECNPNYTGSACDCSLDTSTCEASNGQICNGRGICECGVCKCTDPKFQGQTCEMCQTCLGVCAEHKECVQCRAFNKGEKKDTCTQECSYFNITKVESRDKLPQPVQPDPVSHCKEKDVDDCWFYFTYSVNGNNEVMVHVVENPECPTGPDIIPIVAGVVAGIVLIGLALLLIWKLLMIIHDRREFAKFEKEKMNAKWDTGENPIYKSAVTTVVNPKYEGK
Integrin beta-1 (Homo sapiens) + Integrin alpha-4 (Homo sapiens), sequence (P13612 whole entry, looked up): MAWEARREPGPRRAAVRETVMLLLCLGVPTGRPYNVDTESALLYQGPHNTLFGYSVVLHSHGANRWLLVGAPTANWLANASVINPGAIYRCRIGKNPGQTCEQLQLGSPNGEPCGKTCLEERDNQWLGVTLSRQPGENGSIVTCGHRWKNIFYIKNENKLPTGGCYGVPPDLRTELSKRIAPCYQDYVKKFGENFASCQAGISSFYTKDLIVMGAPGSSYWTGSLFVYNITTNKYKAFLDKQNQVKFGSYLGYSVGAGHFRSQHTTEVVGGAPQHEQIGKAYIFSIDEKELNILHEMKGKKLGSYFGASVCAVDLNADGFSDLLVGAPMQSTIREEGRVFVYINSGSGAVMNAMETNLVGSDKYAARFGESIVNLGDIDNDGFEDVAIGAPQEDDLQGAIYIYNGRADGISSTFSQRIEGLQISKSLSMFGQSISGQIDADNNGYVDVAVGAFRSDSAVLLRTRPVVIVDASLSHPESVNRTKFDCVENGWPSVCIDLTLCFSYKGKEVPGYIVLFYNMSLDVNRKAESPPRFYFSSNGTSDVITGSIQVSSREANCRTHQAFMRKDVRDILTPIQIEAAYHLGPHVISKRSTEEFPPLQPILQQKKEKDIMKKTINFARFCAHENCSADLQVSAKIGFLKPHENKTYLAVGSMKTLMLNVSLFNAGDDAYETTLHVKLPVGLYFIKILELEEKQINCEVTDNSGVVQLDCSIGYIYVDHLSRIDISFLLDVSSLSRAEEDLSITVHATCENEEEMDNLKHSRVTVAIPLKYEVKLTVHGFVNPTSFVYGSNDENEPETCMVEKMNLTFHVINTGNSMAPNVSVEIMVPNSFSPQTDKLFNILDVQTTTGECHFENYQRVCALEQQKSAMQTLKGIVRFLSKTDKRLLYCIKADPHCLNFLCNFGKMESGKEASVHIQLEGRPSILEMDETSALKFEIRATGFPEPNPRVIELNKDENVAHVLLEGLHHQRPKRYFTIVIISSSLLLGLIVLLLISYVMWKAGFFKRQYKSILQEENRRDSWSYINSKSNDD

A word on the inhibition: it is the drop in the measured response relative to a control, in per cent. With `Cn1c(=O)c2c(ncn2CCO)n(C)c1=O`, the percent of DMSO control GFP in assay [1] was 102% (inactive). In addition, the figures for the GFP response vs DMSO in assay [2] and in assay [4] were 112% (inactive) and 88.6% (inactive), respectively. For the same compound, in [3], the percent response of DMSO control is 116% (inactive). The GFP response, % of DMSO in [5] was 101% (inactive). This compound also returned a double positive events in assay [6] of 63.6%. Besides, in [6], the vesicle binding response is 250% (inactive). Moreover, the inhibition is -32.3% (inactive) in assay [7], -1.93% (inactive) in assay [11] and 6% (inactive) in assay [15]. Also, the superoxide response (% of plate) in assay [8] was 98.5% (inactive). Besides, the aptamer binding inhibition in assay [9] is -2% (inactive). Further, the response is 15.1% (inactive) in assay [10] and 0.08% (inactive) in [12]. In addition, the binding (% of control) in assay [13] was 106% (inactive). Further, the efflux inhibition (fraction of control) in assay [14] was -0.17 (inactive). Moreover, the differentiation response in assay [16] was 1.64% (inactive).

In the case of `COc1cccc(CC2CC(=O)N(c3ccc4c(C)cc(=O)oc4c3)C2=O)c1` (stereo not given), the percent of DMSO control GFP in assay [1] is 99.5% (inactive). Besides, the GFP response vs DMSO in assay [2] was 106% (inactive); in [4], 132% (inactive). In addition, the percent response of DMSO control in [3] is 87.2% (inactive). For the same compound, the GFP response, % of DMSO in assay [5] was 97.1% (inactive). In assay [6], this compound displayed a double positive events of 61%. In addition, in assay [6], the vesicle binding response is 238% (inactive). For the same compound, the inhibition in [7] is -0.43% (inactive); in assay [11], -2.24% (inactive); in assay [15], 4% (inactive). For the same compound, the superoxide response (% of plate) in assay [8] was 93.9% (inactive). For the same compound, the aptamer binding inhibition in assay [9] was 2% (inactive). Moreover, the response in assay [10] was 5.39% (inactive); in assay [12], 8.95% (inactive). Further, in assay [13], the binding (% of control) was 98.9% (inactive). Also, the efflux inhibition (fraction of control) in [14] was -0.06 (inactive). Also, the differentiation response in assay [16] was 39.2% (inactive).

`COc1ccc(C(=O)Oc2ccc3c(C)cc(=O)oc3c2C(C)=O)cc1`: in assay [1], the percent of DMSO control GFP was 104% (inactive). In addition, the GFP response vs DMSO was 103% (inactive) in assay [2] and 105% (inactive) in assay [4]. Further, the percent response of DMSO control in assay [3] is 108% (inactive). The GFP response, % of DMSO in [5] is 106% (inactive). In addition, in assay [6], the double positive events amounted to 61.4%. In addition, the vesicle binding response in [6] is 123% (inactive). The inhibition in assay [7] is -5.11% (inactive); in assay [11], 5.55% (inactive); in assay [15], 14% (inactive). Also, the superoxide response (% of plate) in assay [8] is 103% (inactive). Moreover, in assay [9], the aptamer binding inhibition is -1% (inactive). Also, the values for the response in assay [10] and in assay [12] were 2.26% (inactive) and -3.4% (inactive), respectively. Moreover, in [13], the binding (% of control) was 107% (inactive). For the same compound, the efflux inhibition (fraction of control) in assay [14] is 0.12 (inactive). The differentiation response in assay [16] is -19.2% (inactive).

On to `O=C(CCC1CCCN(C(=O)c2ccsc2)C1)NCc1ccc(F)c(F)c1` (stereo not given), for which the percent of DMSO control GFP in assay [1] is 99% (inactive). In addition, the GFP response vs DMSO in [2] and in assay [4] was 103% (inactive) in each case. Also, the percent response of DMSO control in [3] is 94.2% (inactive). Moreover, the GFP response, % of DMSO in [5] was 98.9% (inactive). In assay [6], this compound came in with a double positive events of 62.4%. In assay [6], the vesicle binding response is 183% (inactive). Also, the inhibition in assay [7] is -9.79% (inactive); in assay [11], -6.99% (inactive); in assay [15], -8% (inactive). Also, in assay [8], the superoxide response (% of plate) is 102% (inactive). In addition, the aptamer binding inhibition in [9] is -2% (inactive). Further, the response in [10] was -9.44% (inactive); in assay [12], 1.61% (inactive). The binding (% of control) in assay [13] is 104% (inactive). Moreover, the efflux inhibition (fraction of control) in assay [14] was 0.08 (inactive). For the same compound, in assay [16], the differentiation response is 8.06% (inactive).

Take `CC1=NS(=O)(=O)c2cc(Cl)ccc2N1`: the percent of DMSO control GFP in [1] was 98.8% (inactive). Moreover, the figures for the GFP response vs DMSO in assay [2] and in assay [4] were 105% (inactive) and 84.1% (inactive), respectively. The percent response of DMSO control in assay [3] is 93.1% (inactive). For the same compound, the GFP response, % of DMSO in assay [5] is 97% (inactive). The same compound displayed a double positive events in assay [6] of 63.9%. Also, the vesicle binding response in [6] is 964% (inactive). For the same compound, the inhibition in [7] was -3.57% (inactive); in [11] it was 14.6% (inactive); in assay [15] it was 4% (inactive). Further, in assay [8], the superoxide response (% of plate) is 104% (inactive). In assay [9], the aptamer binding inhibition was 3% (inactive). Moreover, the response in [10] was -5.04% (inactive); in [12], -1.96% (inactive). Besides, in assay [13], the binding (% of control) is 101% (inactive). Besides, the efflux inhibition (fraction of control) in assay [14] was -0.1 (inactive). The differentiation response in assay [16] is 34.5% (inactive).

(Values after PubChem BioAssay.)
